The campaign covered roughly 1,400 compounds. About 350 (25%) were called active. Not shown: some 2% with an inconclusive outcome. The list is a sample of the results. Measured potencies and affinities stand elsewhere. Values without a mark were called inactive. No rule for the calls is given here.

The assay can be described thus: C. difficile growth inhibition, confirmation, 4-point retest (AID 1224921).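 Also: plate controls were DMSO wells for no effect and levofloxacin 16 µg/mL wells for full effect.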 The conditions noted are these: Clostridioides difficile clinical isolate growth, OD600, 24 h, hits give low values; at 30 µM unless noted.
`COc1ccccc1S(=O)(=O)N[C@@H]1C=C[C@H](CC(=O)N2CCCCC2)O[C@@H]1CO`: the max activity is -6.91% [at 0.5 µM].
Take `C[C@@H]1CN([C@H](C)CO)C(=O)c2cccc(NC(=O)Nc3ccc(C(F)(F)F)cc3)c2O[C@H]1CN(C)S(=O)(=O)c1ccc(Cl)cc1`: the max activity is 33.1%.
On to `C[C@@H]1CN([C@@H](C)CO)C(=O)c2cccc(NC(=O)Nc3ccc(C(F)(F)F)cc3)c2O[C@H]1CN(C)S(=O)(=O)c1ccc(Cl)cc1`, for which the max activity was 49.8%.
Turning to `C[C@H]1CCCCO[C@H](CN(C)S(=O)(=O)c2cn(C)cn2)[C@@H](C)CN([C@@H](C)CO)C(=O)c2cc(NC(=O)CCCN(C)C)ccc2O1`, the max activity was 5.89% [at 8 µM].
As to `C[C@H](CO)N1C[C@H](C)[C@@H](CN(C)S(=O)(=O)c2cn(C)cn2)OCCCC[C@H](C)Oc2ccc(NC(=O)Nc3cccc4ccccc34)cc2C1=O`, the max activity is 18.8%.
Under `CC(C)NC(=O)Nc1ccc2c(c1)CC(=O)N([C@H](C)CO)C[C@@H](C)[C@@H](CN(C)Cc1ccc(-c3ccccc3)cc1)O2` stands 54.7%.
Consider `C[C@@H]1CN([C@H](C)CO)S(=O)(=O)c2ccc(C3=CCCCC3)cc2O[C@H]1CN(C)Cc1cccnc1`, for which the max activity is 53.5%.
The figure for `CC(C)C#Cc1ccc2c(c1)O[C@@H](CN(C)Cc1ccncc1)[C@@H](C)CN([C@H](C)CO)S2(=O)=O` is 30.4%; for `COc1ccc(NC(=O)O[C@H]2[C@H](OC(=O)Nc3ccccc3)[C@H](OC(=O)Nc3ccccc3)[C@@H](OC)O[C@@H]2CO)cc1` it is 32.3%; for `C[C@H](NC(=O)N(C)C[C@@H]1OCc2ccccc2-c2c(n(C)c3ccccc23)C(=O)N([C@H](C)CO)C[C@H]1C)c1ccccc1` it is 18.8%.
Turning to `CC(=O)N(C)C[C@H]1Oc2ncc(-c3ccc(C(=O)N(C)C)cc3)cc2C(=O)N([C@H](C)CO)C[C@H]1C`, the max activity was -8.17%.
The figure for `CO[C@@H]1CN(C)C(=O)c2ccc(NC(=O)Nc3ccc4c(c3)OCO4)cc2OC[C@@H](C)NC[C@@H]1C` is 10.6%; for `COCC(=O)Nc1ccc2c(c1)C(=O)N(C)C[C@@H](OC)[C@H](C)CN[C@H](C)CO2` it is -10.3% [at 1.95 µM]; for `COc1ccc(CN(C)C[C@H]2OCCCC[C@@H](C)Oc3ccc(NC(=O)Nc4ccc5c(c4)OCO5)cc3C(=O)N([C@@H](C)CO)C[C@@H]2C)cc1` it is 44.6%.
For `C[C@@H]1CN([C@@H](C)CO)C(=O)c2ccccc2-c2ccccc2CO[C@H]1CN(C)S(=O)(=O)c1ccsc1`, the max activity was 36%.

Source of the values: PubChem BioAssay AID1224921 (Broad Institute, 2016).
